Here are results for 16 sequences from the OligoGym collection.
Further: reference of the scale not given here.

This assay deals with CASP8. As to the kind of experiment: pooled miR-30 sensor sort-seq; sequence = guide strand. The note with it: shRNA.
Consider TTTCTGCTGAAGTCCATCTTTT, for which the sensor-assay potency score (higher = more potent) is -1.01. The same measure for ATCTGATAGAGCATGACCCTGT: -0.509. Under TTCTTCTGAAATCTGATAGAGC stands -0.601. TTCTTGTCATCCTTGTTGCTTA yielded a sensor-assay potency score (higher = more potent) of -0.496.

For TTTACTTTCAATAACCACCCTG, the sensor-assay potency score (higher = more potent) came out at 0.433.

Regarding TTCTGAAATCTGATAGAGCATG, the sensor-assay potency score (higher = more potent) is -1.4. Under TTACTTTCAATAACCACCCTGG stands 0.486; under TTAGTGTGAAAGTAGGCTGAGG, -0.589. Under TAGATTTGCTCTACTGTGCAGT stands 0.44; under TAATGATTTAAAATAATCCAAG, -1.15; under ATAGATAACAATCTGAATCATA, -0.657. Under TTCATAGTTCACTTCAGTCAGG stands -0.715.

In turn, TTTTGCAAAATTGTGATTGTTG gave a sensor-assay potency score (higher = more potent) of 0.0045.

Take ATAGTCGTTGATTATCTTCAGC: the sensor-assay potency score (higher = more potent) is -0.538.

TACTGTGCAGTCATCGTGGGGC: the sensor-assay potency score (higher = more potent) came out at 0.503. Under TTGAGGTGATGATAAATCCATT stands -0.92.
